hcDAF12 agonist: H. contortus DAF-12 activation, primary screen | HEK293 hcDAF-12 lit1-tk-luc reporter, luminescence; 0% DMSO, 100% Δ7-dafachronic acid | activation, % at 6.8 µM | 1.4% of 370,000 active;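 active means activation above the mean of all tested compounds plus 3 SD, cut at about 5.5% in these data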
ssDAF-12 act: S. stercoralis DAF-12 activation, primary screen; HEK293 ssDAF-12/GRIP1 lit1-tk-luc reporter, luminescence; % of 3 µM dafachronic acid response; activation, % at 6.8 µM; 1% of 370,000 active; AID 652126;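 active means activation above the mean over all tested compounds plus 3 SD, cut at about 0.9% in these data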
DAX1 inh-1: DAX1 (NR0B1) inhibition, primary screen; HEK293T StAR-luciferase reporter, SF-1/DAX-1 repression relief; inhibition, % at 6.8 µM; 1.1% of 370,000 active;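 active means inhibition above the mean over all tested compounds plus 3 SD, cut at about 3.6% in these data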;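 further: higher inhibition means more luminescence from relief of DAX-1 repression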
DAX1 inh-2: inhibits human nuclear receptor DAX1; P51843; HEK293 Gal4-DAX1 luciferase reporter, luminescence; inhibition, % at 6.75 µM; 0.99% of 340,000 active;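 active means inhibition above the mean over all tested compounds plus 3 SD, cut at about 4.2% in these data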;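 further: inhibition shows as a rise in luminescence from relieved DAX1 repression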
Target sequence (P51843 207-470 limits assumed): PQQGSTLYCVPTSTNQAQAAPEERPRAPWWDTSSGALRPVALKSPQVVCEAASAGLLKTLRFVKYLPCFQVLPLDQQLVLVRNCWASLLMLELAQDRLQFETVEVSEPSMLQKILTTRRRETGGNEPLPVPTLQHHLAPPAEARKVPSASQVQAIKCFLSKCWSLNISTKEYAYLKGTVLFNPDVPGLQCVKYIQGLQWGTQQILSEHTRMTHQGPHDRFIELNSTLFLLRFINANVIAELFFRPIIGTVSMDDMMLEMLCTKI
hgDAF-12 ag: activates the H. glycines DAF-12 receptor ligand-binding domain; HEK293 GAL4-hgDAF12 UAS-luciferase reporter, agonist luminescence; normalized to butyrate control; activation, % at 6.8 µM; 1.8% of 370,000 active;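 active means activation above a cutoff set at the mean of all screened compounds plus 3 SD, cut at about 10% in these data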
A number is an active result; i = inactive; nt = not tested or not shown. Only some compounds are listed: those with a hit (about 4.1% of all), similar ones and a draw of the others.

SMILES	hcDAF12 agonist	ssDAF-12 act	DAX1 inh-1	DAX1 inh-2	hgDAF-12 ag
Cc1cc2nc(-c3cccc(Cl)c3)c(Cc3cccc(Cl)c3)n2c(C)c1Br	i	i	i	nt	i
Cc1ccc(C)c(NC(=O)[C@@H]2CCCN2S(=O)(=O)c2cccc3cccnc23)c1	i	i	nt	nt	i
COc1ccc(/C(N)=N/OC(=O)c2ccc3c(c2)OCO3)cc1	6.0	i	i	i	i
CN(C)c1cccc2c1c(NC(=O)c1ccc(Cl)cc1)nn2C	i	i	i	5.7	i
CCC(=O)Nc1ccc(S(=O)(=O)Nc2nccs2)cc1	i	i	i	4.3	i
Cc1ccc(NC(=O)NCC2CCN(Cc3cccc(Cl)c3)CC2)cc1Cl	i	1.7	i	i	i
CCN1CCN(CC(=O)c2c[nH]c3ccccc23)CC1	5.6	i	i	i	i
COC(=O)N[C@H]1CC=C[C@@H]1Cc1cccc(Oc2ccccc2)c1	i	i	i	nt	i
O=C(c1ccc(CSc2nc3ccncc3[nH]2)cc1)N1CCN(c2cccc(Cl)c2)CC1	i	i	i	i	i
CCc1ccc(Cn2nnc(C(=O)Nc3cccc(C)c3)c2N)cc1	i	i	i	4.3	i
CCCC(=O)Nc1ccc(S(=O)(=O)N2CCc3ccccc32)cc1	i	i	i	4.8	i
CC1CCCCN1C(=O)Nc1ccccc1Cl (stereo not given)	i	i	i	5.1	i
Cc1nc(C(=O)NCC(=O)c2ccccc2)c(C(F)(F)F)o1	i	i	i	i	i
Cc1ccc(-c2nnc(SCc3ccc([N+](=O)[O-])cc3)n2-c2ccccc2)cc1	i	i	i	nt	i
O=C(CSc1nc(-c2ccc(F)cc2)cc(C(F)(F)F)n1)NCCN1CCOCC1	i	i	i	i	i
CCOC(=O)c1ccc(COc2ccc(C(C)C)cc2)o1	i	i	i	i	i
CCOC(=O)N1CCN(CC(O)COc2ccc(-c3ccccc3)cc2)CC1 (stereo not given)	i	i	i	i	i
CC(C)C(=O)Nc1cccc(NC(=O)c2cccc([N+](=O)[O-])c2)c1	i	i	i	5.5	i
COc1ccccc1C(=O)Nc1ccc2[nH]ncc2c1	i	i	i	i	i
COc1ccc(-c2cc(C(=O)Nc3ccc(NC(C)=O)cc3)[nH]n2)c(C)c1	i	i	i	nt	i
CN1C(=O)c2cc(NC(=O)Nc3ccccc3)ccc2OC[C@H]2O[C@@H](CC(=O)N[C@H]3CCN(Cc4ccccc4)C3)CC[C@@H]21	i	i	i	nt	i
COC(=O)C[C@H]1CC[C@@H]2[C@H](COc3ccc(NS(C)(=O)=O)cc3C(=O)N2C)O1	i	i	i	nt	i
COc1ccc(S[C@]2(C(=O)N3CCN(c4ncccn4)CC3)CC(=O)N(C(=O)/C=C/c3ccccc3)[C@@H]2c2ccc(OC)cc2)cc1	i	i	i	nt	i
CCCN(CCC)S(=O)(=O)c1ccc(C(=O)NCc2n[nH]c(=S)n2-c2ccc(Cl)c(Cl)c2)cc1	i	i	i	5.2	i
CN(C)C(=S)c1ccc(N(C)C)cc1	i	i	i	i	i
SMILES	hcDAF12 agonist	ssDAF-12 act	DAX1 inh-1	DAX1 inh-2	hgDAF-12 ag
CCCCN1CCS(=O)(=O)N(Cc2cn(Cc3ccccc3Br)nn2)C(C(=O)OC)C1 (stereo not given)	i	i	i	nt	i
c1csc(-c2ccc3ccccc3n2)c1	i	i	i	i	i
N#C/C(=N\Nc1ccccc1)C(=N)N1CCCCCC1	i	i	i	6.8	i
O=C(C1CCCN(S(=O)(=O)c2cccc3ccccc23)C1)N1CCN(Cc2ccccc2)CC1 (stereo not given)	i	i	i	nt	i
CC(C)C[C@@H]1COc2cc(Br)ccc2S(=O)(=O)N1Cc1cn(Cc2ccc(C(F)(F)F)cc2)nn1	i	i	i	nt	i
Cn1nc(C(=O)Nc2ccc(S(=O)(=O)Nc3ncccn3)cc2)ccc1=O	i	i	i	5.1	i
CCOC(=O)c1sc(=NC(=O)c2cccc(Br)c2)n(C)c1C	i	i	i	i	i
COc1ccc2c(c1)CCCN2C(=O)C1CCCN(S(=O)(=O)c2c(C(C)C)cc(C(C)C)cc2C(C)C)C1 (stereo not given)	i	i	i	nt	i
O=C(O)CC/C(=N\NC(=O)c1ccccc1)c1cccs1	i	i	i	i	11
O=C(CSc1nc(-c2ccco2)cc(C(F)(F)F)n1)NCCN1CCOCC1	i	i	i	6.0	i
CC(C)Oc1ccc(Oc2ccc(C#C[C@H](C)N3C(=O)c4ccccc4C3=O)cc2)cn1	i	i	nt	nt	i
Cc1cc(-c2c(C)[nH]n(-c3ccccc3)c2=O)n[nH]1	5.8	i	i	i	i
O=C(CCc1ccccc1)NNC(=O)Cc1ccc(Cl)cc1	i	i	i	i	i
CCCN1CCS(=O)(=O)N(Cc2cn(Cc3ccc(C)cc3)nn2)C(C(=O)OC)C1 (stereo not given)	i	i	i	nt	i
O=C1c2ccccc2S(=O)(=O)c2cc(N3CCN(c4ccccc4)CC3)ccc21	i	i	i	nt	i
Cc1ccccc1NC(=O)CN1CCN(c2nc(-c3ccccc3)cs2)CC1	i	i	i	nt	i
Fc1ccccc1Cn1ccc2ccc(-c3ccc4ccn(Cc5ccccc5)c4c3)cc21	i	i	i	nt	i
O=C(NCc1ccccc1)c1ccc(CO)cc1	i	i	i	nt	i
Cc1oc(-c2cccc(Cl)c2)nc1CN(C)C1CCOC1 (stereo not given)	i	i	i	i	i
CCOC(=O)C1=C(COC(=O)c2cccc(N(C)C)c2)NC(=O)NC1C (stereo not given)	i	i	4.2	i	i
O=C(Nc1nc(-c2ccccc2)cs1)Nc1ccc(F)cc1F	i	i	i	4.7	i
COc1ccc(NC(C)=O)cc1S(=O)(=O)Nc1ccccc1C(=O)N1CCCC1	i	i	i	i	i
OCCCCCN=c1cc(-c2ccccc2)oc2ccc(Cl)cc12	i	i	i	i	i
NC(=O)c1ccccc1NC(=O)c1ccc2c(c1)OCO2	i	i	i	i	11.3
CCOC(=O)[C@@]12CN(C(=O)OC(C)(C)C)CC=C1N(Cc1ccc(OC)cc1)C(=O)[C@H]2CC(=O)NCCCN1CCCC1=O	i	i	i	nt	i
SMILES	hcDAF12 agonist	ssDAF-12 act	DAX1 inh-1	DAX1 inh-2	hgDAF-12 ag
CCC1CCCCN1C(=O)CSc1nnc(-c2ccc3c(c2)OCCO3)o1 (stereo not given)	i	i	i	i	i
CC1CCN(C(=O)CSc2nc3ccccc3s2)CC1	6.5	i	i	4.6	12.4
COc1ccc(CNc2ccc([N+](=O)[O-])cn2)cc1	i	i	i	i	12
COc1ccc(-c2cc(C(=O)N3CCOCC3)no2)cc1	i	1.3	i	i	i
COc1ccc(OC)c(C=Nc2ccccc2-c2nc3ccccc3[nH]2)c1	i	i	i	i	12
COc1ccccc1Nc1cc2cc(Br)ccc2c(=O)[nH]1	6.2	i	i	i	i
COc1cccc(C(=O)NNC(=O)c2ccc3ccccc3c2O)c1	i	1.6	i	i	i
